Consider six compounds from PubChem BioAssay.

Values joined by “and” are separate entries in the source; they are usually repeats but may differ in a detail not shown here. Equal entries are not always repeated. Records with an inconclusive call do not appear. Some compounds were tested as several samples or in several runs, with calls that do not always agree. Active and inactive are the calls of the source.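 How the source made its calls, unless noted: active means normalized viability below 100% at a tested concentration; inactive means the rest.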

The nature of assay [1]: viability loss in pontine glioma line – cell-based, JHH-DIPG-1, MIPE4.0, CellTiter-Glo, qHTS, dose response (AID 1347062; cut-off not given, nearly all actives have AC50 up to about 27 µM;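 on AC50: cells exposed to compound for two days before readout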). The settings on record: JHH-DIPG-1 viability, CellTiter-Glo ATP luminescence.
Assay [2] can be described thus: viability loss in pontine glioma line – cell-based, SU-DIPG-XXV, MIPE5.0, CellTiter-Glo, qHTS, dose response (AID 1347065; cut-off not given, nearly all actives have AC50 up to about 26 µM;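 further: cells exposed to compound for 48 hours before ATP readout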). As to conditions: CellTiter-Glo ATP luminescence.
A short description of assay [3]: JHH-DIPG-1 glioma cell viability, MIPE5.0 library, CellTiter-Glo luminescence, qHTS (AID 1347067; cut-off not given, nearly all actives have AC50 up to about 26 µM;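 further: cells exposed to compound for 48 hours before readout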). As to conditions: JHH-DIPG-1 glioma viability, CellTiter-Glo ATP luminescence.
Assay [4] in a line: growth inhibition of DIPG cells – cell-based, MIPE5.0 library, qHTS (AID 1347068; cut-off not given, nearly all actives have IC50 up to about 30 µM;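 on IC50: cells exposed to compound for 48 hours before viability readout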). As to conditions: SU-DIPG-XXV viability. For orientation: qHTS replaces the single test concentration by a dilution series.
A short description of assay [5]: viability loss with induced miR-34 in A549 – imaging, A549 dox-inducible miR-34, nuclei and caspase counts, primary screen (AID 1347080;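 active means compounds whose cell count with miR-34 switched on is under 0.7 times the count with it off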). The settings on record: A549 miR-34 inducible, Hoechst nuclei count, 48 h.
A short description of assay [6]: MELAS cybrid and Rieske KO viability enhancers – cell-based, MELAS cybrids, Rieske KO mouse fibroblasts, CellTiter-Glo, primary screen (AID 1508586;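 active means mean z-score across replicates of 1.96 or higher in either the MELAS or the Rieske mutant cell line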;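 further: z relative to plate mean and SD of compound and empty wells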). As to conditions: low glucose. In general terms: In ATP-based viability assays light output follows the ATP content of the culture.
A short description of assay [7]: P. berghei load reduction in hepatocytes – cell-based, HepG2, luciferase luminescence, HepG2 viability, primary screen (AID 624349; in the data active means parasite load remaining mostly below about 12%, no sharp cut-off; inactive means mostly above about 10%;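 further: 100% = mean of DMSO negative control wells on the same plate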). The settings on record: P. berghei liver stage in HepG2, luciferase luminescence, concentration not given here; parasite load remaining: stronger effect = lower value; viability: measured here: HepG2 viability without parasites.
Assay [8] can be described thus: viability loss in pontine glioma line – cell-based, SU-DIPG-IV, MIPE4.0, CellTiter-Glo, qHTS, dose response (AID 1347063; cut-off not given, nearly all actives have AC50 up to about 30 µM;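 further: compound exposure lasted 48 hours before the viability readout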). As to conditions: CellTiter-Glo ATP luminescence.
A short description of assay [9]: compounds altering circadian rhythm period length – cell-based, LOPAC library, luminescence reporter (AID 2774; call rule not given here;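 further: values are relative to mean of DMSO wells on each plate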). As to conditions: circadian reporter cells, at 7 µM, actives lie on both sides.
In assay [10] the test system is Hepatitis C virus NS3 helicase. The experiment in a line: blockers of NS3h binding to ssDNA – biochemical, fluorescence polarization, LOPAC1280 library, primary screen (AID 687035; in the data active means inhibition above about 37%). The settings on record: Purified HCV NS3 helicase, Cy5-dT15 ssDNA binding fluorescence polarization; stronger effect = higher value; concentration not given here.
Assay [11] can be described thus: compounds altering Cy5-DNA-NS3h complex signal – biochemical, LOPAC1280, artefact control for HCV NS3 helicase inhibitor project (AID 687037; call rule not given here). The settings on record: Cy5-DNA-NS3h complex fluorescence interference counterscreen. In general terms: A counterscreen serves to expose hits that act by an unwanted route or on another target.
The nature of assay [12]: viability loss in pontine glioma line – cell-based, SU-DIPG-XIII, MIPE5.0, CellTiter-Glo, qHTS, dose response (AID 1347064; cut-off not given, nearly all actives have AC50 up to about 23 µM;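 further: cells exposed to compound for 48 hours before the viability read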). As to conditions: CellTiter-Glo ATP luminescence.
Assay [13] is described as follows: growth inhibition of DIPG cells – cell-based, MIPE4.0 library, CellTiter-Glo luminescence, qHTS (AID 1347066; cut-off not given, nearly all actives have AC50 up to about 30 µM;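 further: cells exposed to compound for 48 hours before readout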). As to conditions: SU-DIPG-VI viability, CellTiter-Glo ATP luminescence.
Assay [14] can be described thus: blockers of cellular phospholipid synthesis – cell-based, LOPAC library, screen 4, primary screen (AID 1347384; call rule not given here). The settings on record: animal cells, phospholipid biosynthesis inhibition screen; at 10 µM.
The nature of assay [15]: galactose survival enhancers in mitochondrial complex I cybrids – cell-based, galactose medium, ATP luminescence, primary screen (AID 1645843;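 active means z-score of at least 1.8 in each of two replicates, scored against plate mean and spread of sample wells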;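 further: positive z means more ATP and so rescue of galactose-driven cybrid death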). The settings on record: complex I mutant cybrid cells, 72 h, stronger effect = higher value.
Assay [16] is described as follows: liver-stage malaria parasite load reduction – cell-based, known kinase inhibitor set, luminescence, hepatoma host viability (AID 624392; call rule not given here;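 further: infected cells incubated roughly two days before readout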). The settings on record: Plasmodium liver stage in hepatoma cells, luciferase luminescence, concentration not given here; liver cell % of control: measured here: host liver cell viability; parasite % of control: stronger effect = lower value.

Assay [17] is described as follows: compounds altering HSF1 focus formation in cells – imaging, Selleck Cancer Library (AID 1347162; in the data active means plate-normalised HSF1 focus index below about 0.46). As to conditions: human cells, HSF1 nuclear foci imaging, at 10 µM; SSMD: measured here: HSF1 foci SSMD mean; cell count: measured here: cell number; plate-normalised HSF1 focus index: stronger effect = lower value.
A short description of assay [18]: drug combination growth inhibition, ovarian cancer – cell-based, oncology-focused library, rucaparib conditional, profiling panel (AID 1508598). As to conditions: patient-derived ovarian cancer cells, CellTiter-Glo viability, 144 h, stronger effect = lower value.
The mark [19] stands for this setting: stronger effect = lower value, cell number ratio, induced over uninduced.
[20] abbreviates: measured here: relative caspase fold change +Dox/-Dox.
Setting [21] is: measured here: total cells with miR-34 induction, stronger effect = lower value.
[22] abbreviates: measured here: total cells without miR-34 induction.
Where [23] appears, read: MELAS cybrid survival, CellTiter-Glo 48 h, stronger effect = higher value.
[24] abbreviates: Rieske KO mouse fibroblast survival, CellTiter-Glo 72 h.

On to `CC(C)(C)c1nc(-c2cccc(NS(=O)(=O)c3c(F)cccc3F)c2F)c(-c2ccnc(N)n2)s1`, for which the call in assay [1], in assay [2], in assay [3] and in assay [4] was inactive. The fold change is 1 (inactive) in [5] (setting [19]) and 0.762 in [5] (setting [20]). The cell count in assay [5] (setting [21]) and in assay [5] (setting [22]) was 8520 each time. The z-score in assay [6] (setting [23]) is -0.255 (inactive); in assay [6] (setting [24]), 0.678.
`N#Cc1c(C2CCNCC2)cc(-c2c(O)cccc2OCC2CC2)nc1N`: in assay [7], the parasite load remaining was 29.7% (inactive) and the viability came to 88.8%. Also, in assay [1], the AC50 is 23.5 µM (active). Also, the AC50 in assay [8] was 13.2 µM (active). The IC50 in assay [4] is 20.9 µM (active).
Turning to `CC(C)N(CCCNC(=O)Nc1ccc(C(C)(C)C)cc1)C[C@H]1O[C@@H](n2cc(Br)c3c(N)ncnc32)[C@H](O)[C@@H]1O`, the AC50 in assay [8] is 14.8 µM (active). In addition, the IC50 in [4] is 23.5 µM (active).
For the compound `C[C@H](Cc1ccc(O)c(O)c1)[C@@H](C)Cc1ccc(O)c(O)c1`, the period change in assay [9] was 0.005 h (inactive). Moreover, the inhibition in assay [10] was -2% (inactive). The fluorescence ratio (interference) in assay [11] is 1 (inactive). For the same compound, the results for the half-maximal activity concentration (AC50) in [8], in assay [12] and in assay [13] were 16.6 µM (active), 18.6 µM (active) and 23.5 µM (active), respectively. The compound was called inactive in assay [4] and in [14]. For the same compound, the fold change in [5] (setting [19]) was 1.02 (inactive); in assay [5] (setting [20]), 0.821. The figures for the cell count in assay [5] (setting [21]) and in assay [5] (setting [22]) were 8920 and 8770, respectively. Moreover, in assay [15], the z-score was -1.22 (inactive).
For `c1ccc(-c2oc3ncnc(NC[C@@H]4CCCO4)c3c2-c2ccccc2)cc1`, the concentration at half-maximal activity (AC50) in [8] and in assay [13] was 20.9 µM (active) throughout. In assay [4], the outcome was inactive.
With `Cc1nc(N)sc1-c1ccnc(Nc2ccc(N3CCOCC3)cc2)n1`, the liver cell % of control in assay [16] was 72.4% and 73.5% and 98.2%. For the same compound, in assay [16], the parasite % of control was 0.414% (inactive) and 0.47% (inactive) and 0.326% (active). Also, the AC50 in assay [8] was 20.9 µM (active); in assay [12], 5.9 µM (active); in assay [2], 2.63 µM (active); in assay [3], 14.8 µM (active). Moreover, the values for the fold change in assay [5] (setting [19]) and in [5] (setting [20]) were 0.855 (inactive) and 1.29, respectively. For the same compound, the cell count in [5] (setting [21]) turned out to be 1260; in assay [5] (setting [22]), 1470; in assay [17], 7110. Besides, the SSMD in assay [17] came to 3.31. Further, the plate-normalised HSF1 focus index in assay [17] was 1.12 (inactive). The z-score in [6] (setting [23]) was 1.86 (inactive); in assay [6] (setting [24]), -0.218. The viability in assay [18] (at 0.000305 µM, OCI-C5x cells, with rucaparib 10 µM, 100% = cells with rucaparib alone) was 109% (inactive); in [18] (at 0.000305 µM, OCI-C5x cells, without rucaparib), 111% (inactive); in [18] (at 0.000305 µM, OCI-P5x cells, with rucaparib 20 µM, 100% = cells with rucaparib alone), 125% (inactive); in assay [18] (at 0.000305 µM, OCI-P5x cells, without rucaparib), 120% (inactive); in [18] (at 0.00122 µM, OCI-C5x cells, with rucaparib 10 µM, 100% = cells with rucaparib alone), 110% (inactive); in assay [18] (at 0.00122 µM, OCI-C5x cells, without rucaparib), 112% (inactive). In addition, the viability in [18] (at 0.00122 µM, OCI-P5x cells, with rucaparib 20 µM, 100% = cells with rucaparib alone) was 115% (inactive); in [18] (at 0.00122 µM, OCI-P5x cells, without rucaparib) it was 120% (inactive); in assay [18] (at 0.00488 µM, OCI-C5x cells, with rucaparib 10 µM, 100% = cells with rucaparib alone), 104% (inactive); in assay [18] (at 0.00488 µM, OCI-C5x cells, without rucaparib), 112% (inactive); in assay [18] (at 0.00488 µM, OCI-P5x cells, with rucaparib 20 µM, 100% = cells with rucaparib alone), 117% (inactive); in assay [18] (at 0.00488 µM, OCI-P5x cells, without rucaparib) it was 124% (inactive). In addition, the viability in assay [18] (at 0.0195 µM, OCI-C5x cells, with rucaparib 10 µM, 100% = cells with rucaparib alone) was 104% (inactive); in assay [18] (at 0.0195 µM, OCI-C5x cells, without rucaparib) it was 95.4% (active); in assay [18] (at 0.0195 µM, OCI-P5x cells, with rucaparib 20 µM, 100% = cells with rucaparib alone) it was 116% (inactive).

Usually viability stands for a read-out of living cells in per cent, often relative to untreated cells. The AC50 is the concentration at which the activity in the assay is half-maximal. As a reminder, the IC50 is the midpoint of a concentration-inhibition curve. For orientation: inhibition means the drop in the measured response relative to a control, in per cent.
